According to PubChem BioAssay AID1159580 (chemical genetic matrix, 2015):
Where “and” joins values, the source holds several entries; their conditions need not be identical. Equal entries are not always repeated. Hit rate of the full screen: of about 5,500 compounds, about 2,000 (36%) were called active. Not shown: some 18% with an inconclusive outcome. Rule as the data show it: active = normalized growth mostly below about 0.91 (no sharp cut-off); inconclusive = no clear call, values can overlap the other calls; inactive = mostly above about 0.92. Some of the results follow.

Test: chemical genetic growth profiling, strain panel (AID 1159580);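 also: tested at 20 µM; growth read once vehicle control cultures reached saturation at 30 °C; 1 = growth at the plate median or of vehicle wells; lower values mean less growth of the strain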
Conditions: S. cerevisiae deletion strains, growth OD

Measured: normalized growth

C[C@]12CCC(=O)C=C1C=CC1C2CC[C@@]2(C)C1CC[C@@]2(O)CCC(=O)O (stereo partly specified)
inactive: locus YAL013W, strain DEP1, hits give low values 1 | locus YAL021C, strain ccr4, hits give low values 1.02 | locus YAL026C, strain drs2, hits give low values 1.01 | locus YAL030W, strain snc1, hits give low values 1.02 | locus YBL061C, strain skt5, hits give low values 1.03 | locus YBR009C, strain hhf1, hits give low values 0.997 | locus YBR021W, strain FUR4, hits give low values 0.985 | locus YBR023C, strain chs3, hits give low values 1.02 | locus YBR171W, strain sec66, hits give low values 1.03 | locus YBR229C, strain ROT2, hits give low values 0.991 | locus YBR231C, strain swc5, hits give low values 1.01 | locus YBR279W, strain paf1, hits give low values 1.03 | locus YCL011C, strain gbp2, hits give low values 1.03 | locus YCL016C, strain dcc1, hits give low values 1.01 | locus YCL029C, strain bik1, hits give low values 0.963 | locus YCL069W, strain vba3, hits give low values 1.04 | locus YCR088W, strain abp1, hits give low values 1.03 | locus YDL005C, strain med2, hits give low values 1.03 | locus YDL035C, strain GPR1, hits give low values 1.02 | locus YDL040C, strain nat1, hits give low values 1.04 | locus YDL074C, strain BRE1, hits give low values 0.969 | locus YDL101C, strain DUN1, hits give low values 0.982 | locus YDL134C, strain PPH21, hits give low values 0.99 | locus YDL185W, strain tfp1, hits give low values 0.982 | locus YDL192W, strain arf1, hits give low values 0.997 | locus YDR001C, strain nth1, hits give low values 1.01 | locus YDR069C, strain doa4, hits give low values 1.01 | locus YDR101C, strain arx1, hits give low values 0.98 | locus YDR137W, strain rgp1, hits give low values 0.986 | locus YDR150W, strain NUM1, hits give low values 1 | locus YDR159W, strain sac3, hits give low values 0.982 | locus YDR162C, strain NBP2, hits give low values 1 | locus YDR195W, strain ref2 1.02 | locus YDR297W, strain sur2, hits give low values 1.02 | locus YDR318W, strain mcm21, hits give low values 0.986 | locus YDR334W, strain swr1, hits give low values 1.04 | locus YDR335W, strain msn5, hits give low values 1.03 | locus YDR388W, hits give low values 0.988 | locus YDR392W, strain spt3, hits give low values 0.978 | locus YDR502C, strain sam2, hits give low values 0.989 | locus YEL003W, strain gim4, hits give low values 1.02 | locus YEL037C, strain rad23, hits give low values 1.04 | locus YEL061C, strain CIN8 (second series), hits give low values 1.02 | locus YEL061C, strain CIN8, hits give low values 0.999 | locus YER015W, strain faa2, hits give low values 1.04 | locus YER016W, strain bim1, hits give low values 1 | locus YER110C, hits give low values 0.986 | locus YER111C, strain swi4, hits give low values 1.03 | locus YER155C, strain BEM2 (second series), hits give low values 1.02 | locus YER155C, strain BEM2, hits give low values 0.986 | locus YER167W, strain BCK2, hits give low values 1.01 | locus YFR010W, strain ubp6, hits give low values 1.04 | locus YGL078C, strain dbp3, hits give low values 0.983 | locus YGL086W, strain mad1, hits give low values 1 | locus YGL167C, strain pmr1, hits give low values 1.02 | locus YGL173C, strain kem1, hits give low values 1.01 | locus YGL227W, strain vid30, hits give low values 1.01 | locus YGL240W, strain doc1, hits give low values 0.968 | locus YGL248W, strain PDE1, hits give low values 0.994 | locus YGL253W, strain hxk2, hits give low values 1.03 | locus YGR078C, strain PAC10, hits give low values 0.987 | locus YGR135W, strain pre9, hits give low values 0.988 | locus YGR229C, strain SMI1, hits give low values 1.03 | locus YGR252W, strain gcn5, hits give low values 1.07 | locus YHR013C, strain ard1, hits give low values 1.02 | locus YHR027C, strain rpn1, hits give low values 1.02 | locus YHR030C, strain SLT2, hits give low values 0.996 and 1.06 | locus YHR079C, strain IRE1 (second series), hits give low values 0.991 | locus YHR079C, strain IRE1, hits give low values 1.08 | locus YHR094C, strain hxt1, hits give low values 0.993 | locus YHR129C, strain ARP1, hits give low values 0.986 | locus YHR142W, strain chs7, hits give low values 1.05 | locus YHR200W, strain rpn10, hits give low values 0.984 | locus YIL066C, strain RNR3, hits give low values 0.982 | locus YIL073C, strain SPO22, hits give low values 0.975 | locus YIL125W, strain kgd1, hits give low values 1.01 | locus YIR030C, strain dcg1, hits give low values 0.991 | locus YJL092W, strain hpr5, hits give low values 1.03 | locus YJL095W, strain BCK1 (second series), hits give low values 1.03 | locus YJL095W, strain BCK1, hits give low values 0.956 and 1.05 | locus YJL115W, strain asf1, hits give low values 1.03 | locus YJL129C, strain trk1, hits give low values 1.06 | locus YJL134W, strain LCB3, hits give low values 0.997 | locus YJL154C, strain vps35, hits give low values 1.01 | locus YJL164C, strain tpk1, hits give low values 1.01 | locus YJL166W, strain qcr8, hits give low values 0.996 | locus YJL168C, strain set2, hits give low values 0.987 | locus YJL187C, strain SWE1 (second series), hits give low values 0.971 | locus YJL187C, strain SWE1, hits give low values 1.03 | locus YJR043C, strain POL32, hits give low values 0.974 | locus YJR066W, strain TOR1, hits give low values 0.976
